A selection: hits, their analogues and other compounds. The true share with any hit is near 7.9%.
HCV inh – qHTS Assay for Inhibitors of Hepatitis C Virus (HCV). Huh7.5.1 HCVcc-Cre infection, luciferase reporter, 44 h. Potency, µM (top dose mostly 41.8 µM), for inactives: at the highest dose activity change, negative = inhibition, actives largely listed as inhibitors. 340,000 compounds, 3.4% hits. AID 651820, 2012; active = well fitted inhibition curve with a large enough effect; inconclusive = small, poorly fitted or top-dose-only effect, or another doubt; inactive = no such curve, though single readings can be large or run the other way; also: potency is read from the fitted curve at half-maximal effect
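Seed cells (1,000/well) for 4 h; treat with compound and infect with HCVcc-Cre, moi about 0.5. Incubate 44 h, then detect luciferase activity.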
FMDV antiviral – High Throughput Screening for Foot and Mouth Disease Virus Antivirals | 410,000 compounds, 1.2% hits | FMDV antiviral cell-based qHTS | Potency, µM (top dose mostly 57.9 µM), without a hit: at the highest dose activity change, negative = inhibition, most hits filed as inhibitors; calls by dose curve; tested in HEK293T cells; also: read-out not given here; potency is read from the fitted curve at half-maximal effect; nearly all actives have a fitted effect of over 45% in size
HCMV inh – qHTS Assay for inhibitors of the human cytomegalovirus (HCMV); HFF cells, HCMV-luciferase reporter, 72 h; active compounds read low; activity change, negative = inhibition, % at 57.5 µM; 410,000 compounds, 4.5% hits; in the data active = activity change below about -60%; inconclusive = no clear call, values can overlap the other calls; inactive = above about -39%
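HFF cells seeded 16 h at 37C, treated with compounds, infected with luciferase-reporter HCMV at MOI 1 PFU/cell; luciferase read at 72 h post infection, normalized to buffer-only and Salinomycin controls.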
MARV entry inh – qHTS for inhibitors of binding or entry into cells for Marburg Virus; Marburg virus pseudotyped entry inhibition, cell reporter; Potency, µM (doses to about 37.8 µM), inactives show at the highest dose activity change, negative = inhibition, usual class: inhibitors; 300,000 compounds, 1.8% hits; AID 540276, 2011; calls by dose curve; tested in HEK293 cells; also: potency is read from the fitted curve at half-maximal effect
Lassa entry inh – qHTS for Inhibitors of binding or entry into cells for Lassa Virus; Lassa virus pseudotype entry inhibition, cell reporter; Potency, µM (doses to about 37.9 µM), inactives show top-dose activity change, negative = inhibition, usual class: inhibitors; 300,000 compounds, 1.2% hits; AID 540256, 2011; calls by dose curve; tested in HEK293 cells; also: potency is read from the fitted curve at half-maximal effect; nearly all actives have a fitted effect of over 50% in size
Starred values were filed as active, the others as inactive; ? = inconclusive; nt = not tested or not shown; ! = not active in a repeat; [ ] = another dose, or the depositor's remark. % is scaled to controls: 0 for no effect and ±100 for the full control effect.

SMILES | HCV inh | FMDV antiviral | HCMV inh | MARV entry inh | Lassa entry inh
Cc1onc(-c2c(Cl)cccc2Cl)c1C(=O)ONC(=O)c1cc(C(F)(F)F)cc(C(F)(F)F)c1 | -8% | ? | -99* | 16% | 10%
CCCc1ccc(-c2cc(C(=O)N3CCN(c4ccccn4)CC3)c3ccccc3n2)cc1 | ? | ? | -64* | nt | nt
Cc1ccc(OCCNC(=O)c2cc(C3CC3)nc3c2cnn3C(C)C)cc1 | 13µM* | -29% | 0 | nt | nt
COc1ccc(N2CCN(C(=O)CSc3nnc(-c4cc5ccccc5cc4O)n3C)CC2)cc1 | ? | 25µM* | -67* | -18% | -2%
O=C(Nc1cc(Cl)cc(Cl)c1)c1cccc(OC(F)F)c1 | ? | 40µM* | -75* | -12% | -14%
COc1ccccc1N1CCN(C(=O)COc2cc(C)cc3oc(=O)cc(C)c23)CC1 | 8.9µM* | ? | 9 | nt | nt
COc1ccc2c(c1OC)C(=O)OC2C/C(=N\NC(N)=O)c1ccccc1 (stereo not given) | 16% | 44% | -70* | 5%[46.1 µM] | 15%[46.1 µM]
O=C(OCc1nc2ccsc2c(=O)[nH]1)c1ccccc1 | 34% | -4% | -5 | 2%[46.1 µM] | 18%
O=C(Nc1ccccc1)N1CCN(Cc2ccc(Cl)cc2)CC1 | -7% | 1% | -32 | nt | nt
O=C(OCCN1CCN(c2ncc(C(F)(F)F)cc2Cl)CC1)c1ccc(Cl)cc1 | 13% | -6% | -9 | 11% | -2%
COC(=O)c1cccc(NC(=O)CSc2nnc(-c3ccco3)o2)c1 | 2% | 7% | -11 | ? | 7%[46.1 µM]
O=c1[nH]c(/C(Cl)=C/c2cc(Cl)ccc2O)nc2cc(Cl)ccc12 | -23% | ? | -70* | 21% | -1%
CCCNC(=O)Cn1nc(-c2ccc(C)cc2)c2cnc3ccc(CC)cc3c21 | nt | 13% | 21 | nt | ?
Cc1nnc(NC(=O)CSc2nccn2Cc2ccc(Cl)cc2)s1 | nt | -1% | 2 | nt | 1%[46.1 µM]
O=C(NCCc1cn2ccccc2n1)c1ccccc1F | -2% | -15% | -21 | 12% | 16%
Fc1ccc(CNC(=S)Nc2cccc(Cl)c2)cc1 | ? | 4% | ? | -15% | ?
CCOC(=O)C(C)NC(=O)C1CCN(c2ncnc3c2nc2n3CCCCC2)CC1 (stereo not given) | nt | 8% | -85* | nt | 15%[46.1 µM]
Cc1cccc(C)c1NC(=O)c1ccc(-c2ccc(Cl)cc2Cl)o1 | ? | -24% | -72* | 10µM* | ?
COc1ccc(S(=O)(=O)Nc2ccc3c(c2)CCCN3S(=O)(=O)c2ccc(C)cc2)cc1F | nt | -12% | -64* | nt | ?
CCc1ccc(OCCCSc2nc(-c3ccc(C(C)(C)C)cc3)nc3cc(=O)[nH]n23)cc1 | nt | -18% | -84* | nt | 1%[46.1 µM]
NC(=O)CSc1nc(C23CC4CC(CC(C4)C2)C3)nc2ccccc12 | 3% | -14% | -36 | nt | nt
COCCCOc1ccnc(CS(=O)c2nc3ccccc3[nH]2)c1C (stereo not given) | ? | 10% | -65* | nt | nt
C=CCn1c(O)c(N=NC(=O)c2ccccc2NS(=O)(=O)c2cccs2)c2ccccc21 | 17% | -3% | -95* | ? | 13%
CS(=O)(=O)Nc1ccc(N2CCN(c3ccc(C(F)(F)F)cn3)CC2)nc1 | 11µM* | ? | ? | -22% | 5%
O=C(N/N=C/c1c(O)ccc2ccccc12)Nc1ccccc1 | ? | 32% | -35 | nt | nt
SMILES | HCV inh | FMDV antiviral | HCMV inh | MARV entry inh | Lassa entry inh
CC(CCC(=O)OC[C@H]1O[C@H](C#Cc2ccccc2)C=C[C@H]1Oc1ccc(C)cc1)=NO[C@@H](C)CN1CCCCc2nc(C)c(C)cc21 | nt | nt | nt | -16%[14.2 µM] | nt
O=Nc1c2cc3ccccc3[nH]c-2c2ccccc12 | ? | -22% | 65 | ? | ?
CCOC(=O)N/N=C1\C[C@@H](O)[C@@H](O)[C@@H]2[C@@H]3C(=O)N(C[C@@H]4CCCO4)C(=O)[C@@H]3CC[C@@H]12 | nt | nt | nt | 6%[14.2 µM] | nt
O=C(Nc1cccc(OC(F)(F)F)c1)c1cnc(N2CCN(Cc3cccc(C(F)(F)F)c3)C2=O)o1 | nt | nt | -10 | nt | nt
Cc1cccc(N2CCN(C(=O)c3ccc(CS(=O)(=O)c4ccccc4C)o3)CC2C)c1 (stereo not given) | 6% | 5% | -67* | -23% | 4%
Cc1ccc(C(=O)c2cn(Cc3ccccc3)c3ccccc3c2=O)cc1 | nt | -23% | -63* | -11%[46.1 µM] | -23%[46.1 µM]
CCOC(=O)N1CCN(C(=S)NC(=O)c2ccc(F)c(F)c2)CC1 | 26% | 30% | -89* | -2%[46.1 µM] | -10%
COc1ccc(CC(=O)N2CCc3c([nH]c4ccccc34)C2c2ccc(SC)cc2)cc1 (stereo not given) | nt | -17% | -10 | nt | ?
N/C(=N\OC(=O)N1CCOCC1)c1ccc(Cl)cc1 | 2% | 16% | -31 | 10µM* | ?
COC(=O)c1ccc(NC(=O)CN2CCC(NC(=O)c3ccccc3F)CC2)cc1 | nt | -12% | -7 | nt | nt
C[C@]12C[C@@](C)(C=C1C=Cc1ccc(F)cc1)C(=O)C[C@H]2c1ccc(F)cc1 | nt | nt | nt | 5%[14.2 µM] | ?
CCn1c2ccccc2c2cc(/C=N/NC(=O)c3cccc(C)c3)ccc21 | ? | -10% | 20 | ? | -27%
COc1cccc(CNC(=O)c2c(OC)cc(=O)n3c2CCN(C(=O)c2csc(C)n2)CC3)c1 | nt | 20% | nt | nt | nt
CCN(CC)c1ccc(C(=O)NNC(=O)c2cccn2C)cc1 | 7.1µM* | 13% | 26 | ? | -24%
COc1cc2nc(N3CCN(c4cc(C)ccc4C)CC3)nc(N)c2cc1OC | 7.1µM* | 25µM* | -98* | 4.5µM* | ?
NC1=NC(=O)C(Cc2cc(Cl)ccc2Cl)S1 (stereo not given) | 11% | -2% | -13 | 8% | -1%
Cc1cc(-c2ccccc2)nc(SCC(=O)c2cccc([N+](=O)[O-])c2)n1 | 13µM* | ? | 8 | -24% | ?
COc1cc2c(cc1OC)-c1c3c(cc4c1[C@@H](C2)N(C)CC4)OCO3 | ? | ? | -76* | -40% | ?
O=C(CSc1nnnn1C1CCCC1)Nc1cccc(NC(=O)c2ccco2)c1 | -12% | nt | -70* | -21% | 4%
